# Screening data: PubChem, National Center for Advancing Translational Sciences (NCATS)
# LASV entry inh: qHTS for Inhibitors of binding or entry into cells for Lassa Virus; Lassa virus pseudotype entry inhibition, cell reporter; Potency, µM (titrated, usually from 37.9 µM), inactives show top-dose activity change, negative = inhibition, most hits filed as inhibitors; 300,000 compounds, 1.2% hits; AID 540256, 2011; calls by dose curve; tested in HEK293 cells; also: potency is read from the fitted curve at half-maximal effect; nearly all actives have a fitted effect of over 50% in size
# Pf growth 96h: Primary qHTS for delayed death inhibitors of the malarial parasite plastid, 96 hour incubation; AID 504834, 2011; Potency, µM (doses to about 28.7 µM), for inactives: top-dose activity change, negative = inhibition, hits mostly inhibitors; 320,000 compounds, 6.9% hits; P. falciparum luciferase reporter growth, 96 h; also: potency is read from the fitted curve at half-maximal effect
#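 Parasite growth measured via integrated firefly luciferase reporter in P. falciparum. Infected erythrocytes at 2% hematocrit, 0.05% parasitemia final were treated 96 hours at 37 C under 5% CO2, and luminescence was read.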
# Pf growth 48h: Primary qHTS for delayed death inhibitors of the malarial parasite plastid, 48 hour incubation. P. falciparum luciferase growth in erythrocytes, 48 h. Potency, µM (highest dose often 28.7 µM), for the others: at the top dose activity change, negative = inhibition, most hits filed as inhibitors. 310,000 compounds, 5.9% hits. AID 504832, 2011; also: potency is read from the fitted curve at half-maximal effect
#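 Erythrocytes infected with P. falciparum carrying an integrated firefly luciferase reporter (2% hematocrit, 0.1% parasitemia final) were exposed to compounds in RPMI 1640 with 0.5% Albumax at 37 C, 5% CO2. Growth inhibition was scored as reduced luminescence.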
# HCMV antiviral: qHTS Assay for inhibitors of the human cytomegalovirus (HCMV); HFF cells, HCMV-luciferase reporter, 72 h; hits give low values; activity change, negative = inhibition, % at 57.5 µM; 410,000 compounds, 4.5% hits; AID 1259415, 2018; in the data active = activity change below about -60%; inconclusive = no clear call, values can overlap the other calls; inactive = above about -39%
#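 HFF cells seeded 16 h at 37C, treated with compounds, infected with luciferase-reporter HCMV at MOI 1 PFU/cell; luciferase read at 72 h post infection, normalized to buffer-only and Salinomycin controls.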
# HCV inh: qHTS Assay for Inhibitors of Hepatitis C Virus (HCV); Huh7.5.1 HCVcc-Cre infection, luciferase reporter, 44 h; Potency, µM (titrated, usually from 41.8 µM), inactives show at the top dose activity change, negative = inhibition, most hits filed as inhibitors; 340,000 compounds, 3.4% hits; AID 651820, 2012; also: potency is read from the fitted curve at half-maximal effect
#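 HCVcc-Cre virus at an moi near 0.5 was added right after compound to cells cultured 4 h from seeding (1,000 cells/well). Luciferase activity was determined 44 h later, 15 min after substrate addition at RT.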
# MARV entry inh: qHTS for inhibitors of binding or entry into cells for Marburg Virus; 300,000 compounds, 1.8% hits; Marburg virus pseudotyped entry inhibition, cell reporter; Potency, µM (top dose mostly 37.8 µM), without a hit: at the highest dose activity change, negative = inhibition, usual class: inhibitors; calls by dose curve; tested in HEK293 cells; also: potency is read from the fitted curve at half-maximal effect
# * = called active by the depositor; u = inconclusive; x = no result given; [ ] = another dose, or the depositor's remark. This is a sample that favours compounds with a hit; in the whole collection about 14% have one here. Unless noted, calls follow the shape of the dose curve; as a rule, active = well fitted inhibition curve with a large enough effect; inconclusive = small, poorly fitted or top-dose-only effect, or another doubt; inactive = no such curve, though single readings can be large or run the other way. % is scaled to controls: 0 for no effect and ±100 for the full control effect.
SMILES,LASV entry inh,Pf growth 96h,Pf growth 48h,HCMV antiviral,HCV inh,MARV entry inh
O=C(OCC(=O)N1CCCCCC1)c1ccc[nH]c1=O,x,x,x,-60*,20%,x
O=C(Nc1ccccc1Cl)c1ccc2ccccc2c1,x,u,24%,-25,1%,x
Cc1nn(Cc2ccc(Cl)cc2)c(C)c1NC(=O)c1cc(-c2ccc3c(c2)OCO3)on1,-18%,u,-16%,-94*,32µM*,u
C=CCc1cccc2cc(-c3nc4ccc(C)cc4[nH]3)c(=O)oc12,0%[46.1 µM],x,x,47,x,x
Cc1ccc(N(CC(=O)Nc2ccccc2C(=O)NCc2ccco2)S(=O)(=O)c2ccccc2)cc1C,u,x,10µM*,5,u,u
Cc1oc(CSCC2CCCO2)cc1C(=O)O (stereo not drawn),0%,x,21%,50,12%,u
COc1ccc(N2C(=O)N3[C@H](c4cccc(C)c4)[C@@H]4C(=O)N(Cc5ccccc5)C(=O)[C@@H]4[C@]3(Cc3ccccc3)C2=O)cc1,x,4.7µM*,u,-24,3%,x
O=C(Nc1ccon1)c1ccc(S(=O)(=O)N2CCCCCC2)cc1,1%,u,9.3µM*,29,9%,u
N#Cc1nc(-c2ccco2)oc1N1CCN(c2ccccc2)CC1,u,13%,-22%,-65*,9%,-18%
COc1ccc(OC)c(S(=O)(=O)N2CCC(C(=O)NCc3ccncc3)CC2)c1,2%,27%,2%,10,15%,-5%[46.1 µM]
NC(=O)C1(N2CCCCC2)CCN(C(=O)NC2CCCCC2)CC1,-16%,15µM*,0%,-5,-10%,-21%
O=C(N/N=C\c1c(F)c(F)c(F)c(F)c1F)c1ccc(-c2ccccc2)cc1,6%,u,-35%,-69*,33%,10%
COc1ccc(NS(=O)(=O)c2cc(NC(=O)/C=C/c3cc(OC)ccc3OC)ccc2N2CCCCC2)cc1,3%,2.6µM*,4.1µM*,-39,-26%,u
C#CCOCCOCCOCCNc1nc(N2CCN(C(=O)[C@H]([C@@H](C)CC)n3cc([C@@H](N)CO)nn3)CC2)nc(N2CCN(C(=O)[C@H](Cc3ccc(O)cc3)n3cc([C@@H](N)CC(C)C)nn3)CC2)n1,x,0%,u,-14,20%,x
COc1ccccc1CNC(=O)c1cccc(NC(=O)N2CCSc3ncccc32)c1,-1%[46.1 µM],x,x,0,x,x
C#CC1(NC(=S)Nc2cccc(OC)c2)CCCCC1,x,x,x,28,x,x
CC(=O)Nc1ccc(C2=NNC(=Nc3ccc(S(=O)(=O)N4CCOCC4)cc3)SC2)cc1,u,12µM*,u,-36,u,11µM*
O=C(CCN1C(=O)/C(=C/c2ccccc2Cl)SC1=S)NCCCN1CCOCC1,x,13µM*,u,-2,u,x
CCNC(=S)NN=C1c2ccccc2-c2ccccc21,-25%,4.7µM*,-19%,73,16µM*,5%[46.1 µM]
CCOC(=O)C1CCN(C(=O)c2nn(-c3ccc(C)cc3)c(=O)c3c2c2ccccc2n3C)CC1,34%[46.1 µM],x,x,1,x,-1%[46.1 µM]
COc1ccccc1NC(=S)N(CCN1CCOCC1)Cc1ccccc1F,u,22%,0%,-61*,9%,u
CN(C(=O)CSc1nnc(-c2ccccc2)c(-c2ccccc2)n1)C1CCS(=O)(=O)C1 (stereo not drawn),-4%,2%,-8%,-29,-7%,16%
COc1ccc(CNc2nc(-c3ccco3)nn2S(=O)(=O)c2ccc(Cl)cc2)cc1OC,-17%[46.1 µM],x,x,9,x,5%[46.1 µM]
COc1cccc(NC(=O)CN(C)C(=O)COc2ccccc2Cc2ccccc2)c1,-5%,5.2µM*,u,-10,-29%,-31%
Cc1nn(Cc2ccccc2)c(C)c1C(=O)NCC(c1cccs1)N1CCOCC1 (stereo not drawn),-2%,0%,u,19,-11%,24%
SMILES,LASV entry inh,Pf growth 96h,Pf growth 48h,HCMV antiviral,HCV inh,MARV entry inh
Cc1ccc(-c2nnc(Nc3ccc(O)cc3)c3ccccc23)cc1S(=O)(=O)N1CCN(C)CC1,2%[46.1 µM],x,x,-66*,x,-12%[46.1 µM]
COc1cccc(CC(=O)Nc2cc(S(=O)(=O)N3CCOCC3)ccc2N2CCOCC2)c1,7%,10µM*,u,-38,11%,14%
C/C(=N\NC(=O)c1ccc(NS(=O)(=O)c2cccs2)cc1)c1ccc(Cl)cc1,3%,-20%,-3%,22,u,-2%
CCOc1ccc(CCNC(=O)C2CCN(c3ncnc4c3nc3n4CCCCC3)CC2)cc1,-19%[46.1 µM],x,x,u,x,x
O=Cc1c(N2CCN(CCO)CC2)nc2ccccn2c1=O,-3%[46.1 µM],10µM*,0%,-14,15%,2%[46.1 µM]
C[C@@H]1CN([C@@H](C)CO)C(=O)CCCn2nncc2CO[C@H]1CN(C)C(=O)Nc1ccc(-c2cccs2)cc1,x,x,x,-14,x,x
CCN1CCN(C2CC(=O)NC2=O)CC1 (stereo not drawn),x,8.3µM*,6%,x,x,x
Cc1sc(NC(=S)NC(=O)c2ccc(C(C)(C)C)cc2)c(C#N)c1C,u,x,7%,u,u,8.2µM*
CC(=O)N1CCCc2cc(S(=O)(=O)NCc3ccc(N(C)C)cc3)ccc21,2%[46.1 µM],x,x,-19,x,x
COc1cccc(C(=O)NC2CC3CCCC(C2)N3CC(=O)Nc2ccccc2)c1 (stereo not drawn),0%,u,5.2µM*,-4,-24%,u
Cc1onc(-c2ccccc2)c1C(=O)OCCOc1ccc([N+](=O)[O-])cc1[N+](=O)[O-],u,4.1µM*,x,u,u,u
O=C(NCC1CC1)Nc1cccs1,x,34%,9%,6,-2%,x
CCOc1ccccc1NC(=S)N(CCCN1CCOCC1)Cc1cn(C)c2ccccc12,u,u,12µM*,u,u,u
COc1ccc(OC)c(-c2csc(NC(=O)CSc3ccccc3)n2)c1,16µM*,53%,5%,u,u,u
Cn1c(SCC(=O)N2CCCc3ccccc32)nnc1-c1ccccc1,0%,u,u,8,22%,-2%
Cc1ccc(Cl)cc1NC(=S)N(CCCN1CCOCC1)Cc1ccccn1,11%,47%,-11%,-12,-20%,11%
